Test results as given in PubChem BioAssay (NCATS).
Inconclusive results are not listed. Calls of active or inactive are those of the source. Unless noted, calls follow the shape of the dose curve; as a rule, active = well fitted curve in the direction sought with a large enough effect; inconclusive = small, poorly fitted or top-dose-only effect, or another doubt; inactive = no such curve, though single readings can be large; an effect the other way counts as inactive or inconclusive.

What was measured:
[1] = tested on: Zika virus NS2B-NS3 protease; assay: Primary screen GU AMC qHTS for Zika virus inhibitors (AID 1347154); also: nearly all actives have a fitted effect of over 70% in size
Summary of the method: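 Fluorogenic AMC-substrate cleavage by noncovalent NS2B-NS3 protease complex (25 nM, pH 8.0 Tris buffer with Tween 20) followed for 15 minutes at room temperature (~20% conversion). Percent inhibition from ex340/em450 signal change, fitted by 4-parameter Hill equation.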

[2] = Cell Viability qHTS for small molecule stabilizers of the endoplasmic reticulum resident proteome (AID 1508629); details: cell viability counter-screen, 100 nM thapsigargin for final 4 h;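 also: potency is read from the fitted curve at half-maximal effect; compound exposure about 46 h in total before the viability read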
[3] = target: Glucocorticoid receptor (Homo sapiens) (UniProt P04150); assay: GR-GFP Redistribution (AID 450;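 active = compounds whose dose series gives a full or clear partial fitted curve of increased nuclear translocation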; also: potency is read from the fitted curve at half-maximal effect); details: U2OS GR-GFP nuclear translocation, laser cytometry, 2 h
Glucocorticoid receptor (Homo sapiens), sequence (P04150 whole entry, looked up, the tested form may be a part): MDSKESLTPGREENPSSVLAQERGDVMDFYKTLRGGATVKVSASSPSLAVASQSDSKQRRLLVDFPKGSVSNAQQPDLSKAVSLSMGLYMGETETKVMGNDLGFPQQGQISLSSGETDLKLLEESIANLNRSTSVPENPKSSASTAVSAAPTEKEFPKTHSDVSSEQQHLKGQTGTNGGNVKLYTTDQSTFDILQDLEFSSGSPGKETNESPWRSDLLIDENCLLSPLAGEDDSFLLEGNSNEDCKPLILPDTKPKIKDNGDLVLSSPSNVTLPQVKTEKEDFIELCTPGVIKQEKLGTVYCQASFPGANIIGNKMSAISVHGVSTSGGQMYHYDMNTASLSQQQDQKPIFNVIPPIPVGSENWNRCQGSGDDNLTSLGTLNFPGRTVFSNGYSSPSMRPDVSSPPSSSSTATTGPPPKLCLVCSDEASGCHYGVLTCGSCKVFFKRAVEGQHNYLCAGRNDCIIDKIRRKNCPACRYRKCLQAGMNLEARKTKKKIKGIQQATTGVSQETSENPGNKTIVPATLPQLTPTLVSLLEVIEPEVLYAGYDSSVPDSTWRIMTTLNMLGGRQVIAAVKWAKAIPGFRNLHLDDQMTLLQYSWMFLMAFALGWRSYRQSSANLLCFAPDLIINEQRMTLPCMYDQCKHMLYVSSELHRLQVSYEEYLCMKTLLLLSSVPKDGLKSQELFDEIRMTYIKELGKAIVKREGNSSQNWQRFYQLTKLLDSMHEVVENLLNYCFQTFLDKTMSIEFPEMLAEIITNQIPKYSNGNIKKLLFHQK

[4] = target: Glucocorticoid receptor (Homo sapiens) (UniProt P04150); assay: GR-EFC Redistribution (AID 451; calls by dose curve; also: potency is read from the fitted curve at half-maximal effect); details: CHO-K1 GR-EFC translocation, beta-gal luminescence, 2 h
Summary of the method: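 Translocation of GR-ED fusion to nuclear EA restores b-gal, read by luminescence after 1 h room-temperature detection. Engineered CHO-K1 biosensor cells, 1,000/well, exposed 2 h at 37 C to titrations up to 46 uM final.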

[5] = target: Mitogen-activated protein kinase 10 (Mus musculus) (UniProt Q61831); assay: JNK3 AlphaScreen Assay (AID 530; active = well fitted curve in either direction with a large enough effect, not every such curve was filed as active;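 also: kinase came from lysate of stimulated human HepG2 cells; signal reports phosphorylation of biotinylated GST-cJun 1-79 at Ser73 with 10 µM ATP; series mostly up to about 57 µM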)
Summary of the method: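 qHTS titrations with 15 min compound pre-incubation before adding ATP (10 uM final). Read-out: AlphaScreen of Ser73-phosphorylated biotin-GST-cJun using HepG2 lysate JNK3 activated by IL-1β and TNFα.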

[6] = target: Guanine nucleotide-binding protein G(i) subunit alpha-1 (Homo sapiens) (UniProt P63096); assay: qHTS Assay for Inhibitors of RGS12 GoLoco Motif Activity (Green Fluorophore) (AID 879);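 also: negative values mean loss of peptide binding seen as reduced polarization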
Guanine nucleotide-binding protein G(i) subunit alpha-1 (Homo sapiens), sequence (P63096 whole entry, looked up): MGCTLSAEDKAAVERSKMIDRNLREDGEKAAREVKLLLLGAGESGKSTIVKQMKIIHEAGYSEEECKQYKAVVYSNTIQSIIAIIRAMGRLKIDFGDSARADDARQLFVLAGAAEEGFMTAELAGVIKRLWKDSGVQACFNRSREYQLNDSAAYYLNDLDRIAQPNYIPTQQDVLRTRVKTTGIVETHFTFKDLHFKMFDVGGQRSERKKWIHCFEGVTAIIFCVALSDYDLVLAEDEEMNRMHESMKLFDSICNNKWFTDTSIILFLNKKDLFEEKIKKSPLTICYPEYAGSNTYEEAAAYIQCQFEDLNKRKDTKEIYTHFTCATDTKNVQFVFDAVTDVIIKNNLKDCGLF
Summary of the method: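 A drop in FITC polarization marked displacement of the FITC-tagged RGS12 GoLoco peptide (10 nM) from Gαi1 (50 nM). Compounds were incubated 10 min at room temperature in Tris pH 7.5 buffer containing 150 mM NaCl, 0.1 mM GDP and 0.05% NP40; unlabeled peptide titration served as control.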

[7] = qHTS Assay for Identification of Small Molecule Antagonists for Thrombopoietin (TPO) Signaling Pathway (AID 918); details: TPO-dependent cell signaling reporter, antagonist mode; also: potency is read from the fitted curve at half-maximal effect; nearly all actives have a fitted effect of over 60% in size
Summary of the method: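 Inhibitors of TPO signaling are sought by stimulating IL-3-starved murine Ba/F3 cells (human TPO receptor, Glycoprotein IIb-driven luciferase) with TPO at its EC50 of 26 pM alongside compound. After 24 hrs at 37 C, reporter luminescence is measured.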

[8] = target: Muscarinic acetylcholine receptor M1 (Rattus norvegicus) (UniProt P08482); assay: qHTS Assay for Antagonists of Acetylcholine Muscarinic M1 Receptor: Kinetic Measurement of Intracellular Calcium Response (AID 943);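 also: Fluo-4 calcium signal as peak divided by basal fluorescence over 4 min; series mostly up to about 35 µM; nearly all actives have a fitted effect of over 75% in size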
Muscarinic acetylcholine receptor M1 (Rattus norvegicus), sequence (P08482 whole entry, looked up): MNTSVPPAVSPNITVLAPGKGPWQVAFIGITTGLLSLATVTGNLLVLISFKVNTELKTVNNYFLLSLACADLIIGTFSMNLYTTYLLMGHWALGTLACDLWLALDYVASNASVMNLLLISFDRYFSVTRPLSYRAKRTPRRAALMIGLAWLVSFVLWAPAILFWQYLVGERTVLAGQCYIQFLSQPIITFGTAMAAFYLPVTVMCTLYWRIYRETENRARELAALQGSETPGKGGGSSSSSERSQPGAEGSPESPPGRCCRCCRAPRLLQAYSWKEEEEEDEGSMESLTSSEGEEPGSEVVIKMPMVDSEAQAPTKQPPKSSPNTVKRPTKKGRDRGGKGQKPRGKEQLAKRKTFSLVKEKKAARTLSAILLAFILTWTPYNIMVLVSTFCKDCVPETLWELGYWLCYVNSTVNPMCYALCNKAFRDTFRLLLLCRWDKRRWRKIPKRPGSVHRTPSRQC
Summary of the method: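 Antagonism is measured as inhibition of the carbachol-evoked calcium rise in CHO cells transfected with rat M1. Cells are dye-loaded, exposed to compound for 10 min, then stimulated with 100 nM carbachol (EC80).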

[9] = target: Pyruvate kinase (Leishmania mexicana) (UniProt Q27686); assay: qHTS Validation Assay for Inhibitors of Leishmania Mexicana Pyruvate Kinase (AID 945)
Pyruvate kinase (Leishmania mexicana), sequence (Q27686 2-499 E452W): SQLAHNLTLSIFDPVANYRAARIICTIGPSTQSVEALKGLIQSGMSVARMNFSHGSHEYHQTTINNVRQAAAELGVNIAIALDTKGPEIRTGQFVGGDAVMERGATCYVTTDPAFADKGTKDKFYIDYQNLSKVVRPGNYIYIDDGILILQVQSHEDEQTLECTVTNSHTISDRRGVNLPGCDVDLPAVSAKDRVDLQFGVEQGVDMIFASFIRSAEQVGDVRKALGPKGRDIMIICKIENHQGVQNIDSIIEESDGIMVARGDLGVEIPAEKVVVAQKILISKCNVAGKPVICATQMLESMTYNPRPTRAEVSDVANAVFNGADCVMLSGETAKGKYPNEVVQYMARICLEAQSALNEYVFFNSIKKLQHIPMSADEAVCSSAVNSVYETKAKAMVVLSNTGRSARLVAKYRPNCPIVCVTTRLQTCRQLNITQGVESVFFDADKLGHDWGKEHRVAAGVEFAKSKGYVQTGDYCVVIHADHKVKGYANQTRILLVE
Summary of the method: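 The enzyme is a highly purified E451W mutant of LmPYK used at 0.2 nM. It converts 0.5 mM PEP and 0.1 mM ADP over 1 h at room temperature; product ATP is quantified by luciferase luminescence relative to DMSO controls.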

[10] = target: Alpha-galactosidase (Coffea arabica) (UniProt Q42656); assay: Counterscreen for Glucocerebrosidase Inhibitors: qHTS Assay for Coffee Bean alpha-Galactosidase at pH 4.5 (AID 957); also: series mostly up to about 77 µM
Alpha-galactosidase (Coffea arabica), sequence (Q42656 whole entry, looked up): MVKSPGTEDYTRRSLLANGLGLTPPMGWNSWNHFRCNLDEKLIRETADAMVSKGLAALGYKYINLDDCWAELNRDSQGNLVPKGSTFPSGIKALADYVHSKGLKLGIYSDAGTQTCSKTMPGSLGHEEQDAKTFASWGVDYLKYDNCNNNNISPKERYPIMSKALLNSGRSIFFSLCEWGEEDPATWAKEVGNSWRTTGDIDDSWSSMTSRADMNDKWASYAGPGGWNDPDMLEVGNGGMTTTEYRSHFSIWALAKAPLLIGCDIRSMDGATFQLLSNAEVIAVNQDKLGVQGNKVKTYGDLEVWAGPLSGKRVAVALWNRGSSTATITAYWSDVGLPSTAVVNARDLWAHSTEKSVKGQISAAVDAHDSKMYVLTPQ
Summary of the method: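 Enzyme is added first (2 nM final), then compounds titrated from 0.7 nM to 77 uM, then 80 uM 4-methylumbelliferyl alpha-D-galactopyranoside; after 20 min at room temperature a pH 10 NaOH/glycine stop precedes fluorescence reading at 365/440 nm.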

[11] = target: Alpha-galactosidase A (Homo sapiens) (UniProt P06280); assay: Counterscreen for Glucocerebrosidase Inhibitors: qHTS Assay for Human alpha-Galactosidase at pH 4.5 (AID 992)
Alpha-galactosidase A (Homo sapiens), sequence (P06280 whole entry, looked up): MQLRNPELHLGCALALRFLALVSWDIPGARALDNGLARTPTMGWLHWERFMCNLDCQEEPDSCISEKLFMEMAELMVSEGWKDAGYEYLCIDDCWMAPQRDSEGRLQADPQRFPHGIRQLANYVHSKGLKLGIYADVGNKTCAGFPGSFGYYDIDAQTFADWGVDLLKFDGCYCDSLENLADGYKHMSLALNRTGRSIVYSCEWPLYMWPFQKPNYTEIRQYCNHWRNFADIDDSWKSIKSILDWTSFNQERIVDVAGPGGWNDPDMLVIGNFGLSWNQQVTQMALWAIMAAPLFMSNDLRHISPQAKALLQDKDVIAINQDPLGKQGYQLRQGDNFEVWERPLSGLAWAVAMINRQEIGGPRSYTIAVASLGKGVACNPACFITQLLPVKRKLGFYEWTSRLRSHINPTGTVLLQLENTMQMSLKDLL
Summary of the method: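 Citrate buffer pH 4.5, Tween-20 0.005%. Enzyme 2 nM, substrate 80 uM, 20 min RT. Stop pH 10. Fluorescence Ex 365/Em 440. AC50 by Hill fit.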

[12] = target: DNA dC->dU-editing enzyme APOBEC-3G (Homo sapiens) (UniProt Q9HC16); assay: qHTS for inhibitors of Vif-A3G interactions: Validation (AID 588379)
DNA dC->dU-editing enzyme APOBEC-3G (Homo sapiens), sequence (Q9HC16 whole entry, looked up): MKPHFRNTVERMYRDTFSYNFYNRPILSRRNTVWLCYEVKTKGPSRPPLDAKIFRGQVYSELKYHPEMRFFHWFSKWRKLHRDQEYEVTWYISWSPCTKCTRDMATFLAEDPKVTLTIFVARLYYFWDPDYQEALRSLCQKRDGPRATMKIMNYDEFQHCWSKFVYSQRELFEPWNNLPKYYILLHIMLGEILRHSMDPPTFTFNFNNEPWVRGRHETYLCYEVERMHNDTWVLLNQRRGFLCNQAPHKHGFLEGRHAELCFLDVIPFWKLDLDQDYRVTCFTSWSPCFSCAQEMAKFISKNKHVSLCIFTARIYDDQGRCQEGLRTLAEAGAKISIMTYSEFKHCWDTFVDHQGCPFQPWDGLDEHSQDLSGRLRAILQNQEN
Summary of the method: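 Yellow fluorescence (Ex 488, Em 500-530) of Vif-coexpressing HeLa A3G-eYFP cells, scanned by Acumen cytometer, reports blocked A3G degradation. Cells plated at 700/well overnight at 37 deg C before compound addition, then a further overnight compound incubation at 37 deg C.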

[13] = Confirmatory qHTS for small molecule stabilizers of the endoplasmic reticulum resident proteome: Secreted ER Calcium Modulated Protein (SERCaMP) assay (AID 1508628); also: series mostly up to about 76 µM; nearly all actives have a fitted effect of over 40% in size
Summary of the method: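 Reporter secretion upon ER calcium depletion (100 nM thapsigargin, 4 h, 37C) is measured as medium luminescence with coelenterazine, after 16 h compound pretreatment of SH-SY5Y-GLuc-SERCaMP cells; primary at three concentrations up to 38.3 uM, follow-up at 11 (up to 76.6 uM).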

[14] = Primary qHTS for small molecule stabilizers of the endoplasmic reticulum resident proteome: Secreted ER Calcium Modulated Protein (SERCaMP) assay (AID 1508630)
Summary of the method: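 The SH-SY5Y reporter protocol was run at 3 concentrations up to 38.3 uM (primary) or 11 concentrations (follow-up): 16 h compound, 100 nM thapsigargin for 4 h, then extracellular luciferase luminescence.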

Measured: Potency

Fc1ccc(C(OCCN2CCN(C/C=C/c3ccccc3)CC2)c2ccc(F)cc2)cc1
active: [2] 20 µM
inactive: [1]

CN1CC[C@@H]2CN3CCc4cccc(c43)[C@@H]2C1
inactive: [1]

CNc1ccc2oc(C[C@H]3O[C@]4(CC[C@H]3C)O[C@H]([C@H](C)C(=O)c3ccc[nH]3)[C@H](C)C[C@H]4C)nc2c1C(=O)O
active: [7] 3.16 µM | [2] 8.91 µM
inactive: [3] > 46 µM | [4] > 46 µM | [5] | [6] | [8] | [9] | [10] | [11] | [12] | [1] | [13] | [14]

C=C1C(=O)O[C@@H]2C[C@@H](C)[C@@H]3C=CC(=O)[C@@]3(C)[C@@H](O)[C@H]12
inactive: [1] | [14]
